Molecules are shown by their SMILES. “And” between values parts separate entries of the source, which are not always exact repeats. Identical values can stand only once. Where a structure was tested more than once in an assay, its records may differ in their call. The source made the active and inactive calls. Unless noted, calls follow the shape of the dose curve; as a rule, active = well fitted curve in the direction sought with a large enough effect; inconclusive = small, poorly fitted or top-dose-only effect, or another doubt; inactive = no such curve, though single readings can be large; an effect the other way counts as inactive or inconclusive.

The nature of experiment [1]: Cellular Toxicity (caspase-3) H-4-II-E (AID 663).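 Also: cells exposed to compound for 16 hr before readout.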 The settings on record: H-4-II-E rat hepatoma, scaled: DMSO 0%, 100 µM tamoxifen 100%; at 92.2 µM (top of the series). Put shortly:
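Caspase 3/7 activation measured by luminescent aminoluciferin substrate cleavage after 16 hr compound treatment of H-4-II-E cells in complete medium. Increase normalized between DMSO (basal) and 100 uM tamoxifen (100%); Hill-equation AC50 from concentration-response.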

Experiment [2] in a line: MultiTox-Fluor Cytotoxicity Assay - LYMP1-001 - Live Cells (AID 947). Also: potency is read from the fitted curve at half-maximal effect.
A short description of experiment [3]: MultiTox-Fluor Cytotoxicity Assay - LYMP1-002 - Dead Cells (AID 960). Also: nearly all actives have a fitted effect of over 60% in size. Also: potency is read from the fitted curve at half-maximal effect. Put shortly:
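Concentration-dependent increases in membrane-leaked protease activity are quantified in LYMP1-002 cells after 16 hr treatment; values are normalized against DMSO and tetraoctylammonium bromide (15 uM) controls and AC50 derived by Hill modeling.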

Experiment [4] can be described thus: Cell Viability - LYMP2-010 (AID 981). Also: nearly all actives have a fitted effect of over 55% in size. Also: potency is read from the fitted curve at half-maximal effect. In outline:
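This 24 hr viability screen uses LYMP2-010 lymphoblastoid cells, quantifies ATP via luciferase luminescence, and derives AC50 from Hill fits of qHTS concentration-response data.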

Experiment [5] can be described thus: qHTS assay for small molecule disruptors of the mitochondrial membrane potential - 1 hr assay (AID 651754; calls by dose curve; also: nearly all actives have a fitted effect of over 35% in size; also: potency is read from the fitted curve at half-maximal effect). Put shortly:
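In this qHTS format, a 1 hr compound treatment of HepG2 cells precedes Mito-MPS staining, and membrane potential is judged from aggregate (red) against monomer (green) fluorescence intensity.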

The nature of experiment [6]: qHTS assay for small molecule agonists of the antioxidant response element (ARE) signaling pathway measured by Nrf2-dependant transcriptional activity (AID 720636; active = well fitted curve in the direction sought with a large enough effect in the repeat runs; inconclusive = weak or mixed curves; inactive = no such curve, though single readings can be large; an effect the other way counts as inactive or inconclusive; also: potency is read from the fitted curve at half-maximal effect;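 as to activation: HepG2 cells with an ARE-driven luciferase reporter; % of control where 0% means no effect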). Put shortly: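 In HepG2 cells engineered with an Nrf2-responsive luciferase gene, ARE induction was quantified as luminescence after 16 hr compound treatment at 37 C.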
In experiment [7] the target is Cytochrome P450 3A4 (Homo sapiens) (UniProt P08684). The experiment can be described thus: qHTS Assay for Inhibitors and Substrates of Cytochrome P450 3A4 (AID 884). Also: nearly all actives have a fitted effect of over 50% in size. Also: potency is read from the fitted curve at half-maximal effect. In outline:
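Luminescent readout of luciferin produced by CYP3A4 (20 nM) dealkylation of Luciferin-PPXE, 25 uM (its KM). NADPH-driven reaction ran 60 min at RT after 10 min compound preincubation; data scaled to 57 uM ketoconazole as 100% inhibition.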

The nature of experiment [8]: Cell Viability - LYMP2-004 (AID 966). Also: nearly all actives have a fitted effect of over 65% in size. Also: potency is read from the fitted curve at half-maximal effect. Put shortly:
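Viable-cell number estimated from ATP luminescence (CellTiter-Glo) in 2500 human lymphoblastoid cells/well after 24 hr at 37 C with compound. AC50 fitted to the standard Hill equation.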

Experiment [9] in a line: Cell Viability - LYMP2-013 (AID 970). Also: nearly all actives have a fitted effect of over 55% in size. Also: potency is read from the fitted curve at half-maximal effect. Put shortly: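 In complete culture medium, human lymphoblastoid cells were dosed for 24 hr at 37 C, with tetraoctylammonium bromide (6.4pM to 92 uM) as positive control. Viability reflects luciferase-based ATP signal; AC50 derived from concentration-response curves.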
Experiment [10] can be described thus: Cell Viability - LYMP2-002 (AID 977).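 Also: compound exposure lasted 24 h at 37 °C.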 Also: potency is read from the fitted curve at half-maximal effect. In outline: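 Human lymphoblastoid cells (2500/well) in complete medium were preincubated 5 hr at 37 C, then exposed to compounds for 24 hr at 37 C. Intracellular ATP was read by CellTiter-Glo luminescence; AC50 came from Hill-equation concentration-response fits.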
The nature of experiment [11]: Cell Viability - LYMP2-006 (AID 978). Also: nearly all actives have a fitted effect of over 60% in size. Also: potency is read from the fitted curve at half-maximal effect. Put shortly:
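Concentration-dependent loss of intracellular ATP in a human lymphoblastoid line after 24 hr treatment at 37 C was measured by CellTiter-Glo luminescence, with AC50 values obtained from standard Hill-equation modelling.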

A short description of experiment [12]: Cell Viability - LYMP2-014 (AID 983). Also: nearly all actives have a fitted effect of over 50% in size. Also: potency is read from the fitted curve at half-maximal effect. In outline:
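Quantitative HTS in lymphoblastoid cells: 24 hr compound exposure, then CellTiter-Glo ATP luminescence. Positive control was tetraoctylammonium bromide, 6.4pM to 92 uM.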

Experiment [13] is described as follows: Cell Viability - LYMP2-022 (AID 987). Also: nearly all actives have a fitted effect of over 55% in size. Also: potency is read from the fitted curve at half-maximal effect. Put shortly:
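In this qHTS cytotoxicity screen, compound titrations were incubated 24 hr at 37 C with human lymphoblastoid cells in complete medium. Luciferase-based ATP luminescence provided the viability signal.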

Experiment [14] can be described thus: Cell Viability - LYMP2-024 (AID 988). Also: nearly all actives have a fitted effect of over 60% in size. Also: potency is read from the fitted curve at half-maximal effect. In outline:
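Cells at 2500 per well received compound for 24 hr after a 5 hr settling period. Viability was scored by CellTiter-Glo luminescence, with AC50 from Hill fits.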

For experiment [15], the target named is Peroxisome proliferator-activated receptor delta (Homo sapiens) (UniProt Q03181). The experiment can be described thus: qHTS assay for small molecule agonists of peroxisome proliferator-activated receptor delta signaling (AID 588534; calls by dose curve;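 also: 0% = DMSO basal wells and 100% = positive control agonist at 10 µM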). In outline: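 EC50 and efficacy values derive from Hill fits of a concentration series in a beta-lactamase reporter cell assay. Exposure is 18 hrs at 37 C, with CCF4 fluorescence as the readout.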

Experiment [16] has as its target Vitamin D3 receptor (Homo sapiens) (UniProt P11473). The experiment can be described thus: qHTS assay for small molecule agonists of vitamin D receptor signaling (AID 588543; calls by dose curve;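 also: 0% = DMSO basal and 100% = reference agonist control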). Put shortly: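 qHTS in agonist mode: compound titrations stimulate a VDR-driven β-lactamase reporter in HEK293T cells over 16 h at 37 °C. Response normalized to 50 nM 1α,25-dihydroxyvitamin D3 = 100%, DMSO = 0%; Hill fitting gives EC50 and maximal response.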

Experiment [17] can be described thus: qHTS assay for small molecule activators of the p53 signaling pathway (AID 651743; active = well fitted activation curve with a large enough effect in the signal ratio, not every such curve was filed as active; inconclusive = small, poorly fitted or top-dose-only effect, or a change in a side signal; the % refers to the signal ratio; also: % of control where 0% means no effect). The settings on record: HCT-116 p53RE-bla, beta-lactamase FRET ratio, 16 h; activation: stronger effect = higher value. Put shortly: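 A beta-lactamase reporter under p53 response element control, stably carried by HCT-116 cells, reported pathway activation. Test compounds were applied for 16 hours at 37 C, and fluorescence was measured 2 hours after adding the B/G FRET substrate.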

The target of experiment [18] is Nuclear receptor ROR-gamma (Homo sapiens) (UniProt P51449). Description: qHTS assay for small molecule antagonists of the retinoid-related orphan receptor gamma (ROR-gamma) signaling pathway (AID 651802). Also: nearly all actives have a fitted effect of over 60% in size. Also: potency is read from the fitted curve at half-maximal effect. In outline:
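Doxycycline-induced reporter activity in engineered CHO cells (TET-inducible ROR, RORE-LUC) was measured by luminescence after 16hr compound exposure at 37C.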

Experiment [19] is described as follows: qHTS assay for cell viability of HEK293 cells (AID 743288). Also: nearly all actives have a fitted effect of over 50% in size. Also: potency is read from the fitted curve at half-maximal effect. As to max response: % is scaled to controls: 0 for no effect and ±100 for the full control effect. The settings on record: ATP luminescence (CellTiter-Glo), 18 h; max response: stronger effect = lower value. Put shortly: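 Quantitative high-throughput screen: compounds were pinned onto parental HEK293 cells (2,000 per well) after a minimum 5 h settling at 37 C, incubated 18 h at 37 C, and intracellular ATP measured by luciferase luminescence.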

The target in experiment [20] is Estrogen receptor (Homo sapiens) (UniProt P03372). Description: qHTS assay for small molecule antagonists of estrogen receptor alpha signaling (AID 588513; active = well fitted curve in the direction sought with a large enough effect in the signal ratio, with a control signal flat, not every such curve was filed as active; inconclusive = small, poorly fitted or top-dose-only effect, or effect the other way, or a change in a side signal; inactive = no such curve, though single readings can be large or run the other way; the % refers to the signal ratio; also: potency is read from the fitted curve at half-maximal effect). Put shortly:
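Cells were plated at 5000/well and incubated 4 h at 37 C. Compounds were added as 1:2 dilution series, duplicates. 17-beta-estradiol (0.5nM final) was added for 18 h before CCF4 detection.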

Sequence of Estrogen receptor (Homo sapiens) (P03372 whole entry, looked up): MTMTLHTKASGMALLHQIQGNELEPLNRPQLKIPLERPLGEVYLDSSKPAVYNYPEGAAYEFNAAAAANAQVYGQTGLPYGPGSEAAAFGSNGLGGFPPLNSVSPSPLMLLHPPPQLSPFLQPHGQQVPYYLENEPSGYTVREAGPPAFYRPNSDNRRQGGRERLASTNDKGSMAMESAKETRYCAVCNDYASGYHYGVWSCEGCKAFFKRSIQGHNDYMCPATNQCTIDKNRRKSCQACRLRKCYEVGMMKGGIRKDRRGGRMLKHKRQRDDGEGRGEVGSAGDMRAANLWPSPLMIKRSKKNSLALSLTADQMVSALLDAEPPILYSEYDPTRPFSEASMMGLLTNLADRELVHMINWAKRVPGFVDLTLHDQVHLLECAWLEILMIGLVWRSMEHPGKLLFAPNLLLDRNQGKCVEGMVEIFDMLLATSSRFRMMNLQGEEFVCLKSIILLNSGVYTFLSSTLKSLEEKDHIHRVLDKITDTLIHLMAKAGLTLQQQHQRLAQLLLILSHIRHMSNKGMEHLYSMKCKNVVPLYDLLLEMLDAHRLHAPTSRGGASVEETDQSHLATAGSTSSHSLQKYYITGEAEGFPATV
Sequence of Cytochrome P450 3A4 (Homo sapiens) (P08684 whole entry, looked up): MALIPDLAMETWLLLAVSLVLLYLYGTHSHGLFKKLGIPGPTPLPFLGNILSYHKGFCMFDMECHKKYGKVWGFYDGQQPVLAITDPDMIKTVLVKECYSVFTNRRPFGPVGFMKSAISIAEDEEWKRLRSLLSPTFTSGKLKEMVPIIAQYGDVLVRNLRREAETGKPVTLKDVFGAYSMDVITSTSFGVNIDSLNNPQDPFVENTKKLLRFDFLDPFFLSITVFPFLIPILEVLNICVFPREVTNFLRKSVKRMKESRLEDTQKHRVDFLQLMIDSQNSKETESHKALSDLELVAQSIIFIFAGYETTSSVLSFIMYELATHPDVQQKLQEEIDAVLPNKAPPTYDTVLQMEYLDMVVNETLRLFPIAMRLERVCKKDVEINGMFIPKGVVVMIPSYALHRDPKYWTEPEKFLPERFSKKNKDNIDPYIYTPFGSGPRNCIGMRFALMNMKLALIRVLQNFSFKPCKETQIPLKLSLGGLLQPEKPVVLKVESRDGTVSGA
Sequence of Peroxisome proliferator-activated receptor delta (Homo sapiens) (Q03181 whole entry, looked up): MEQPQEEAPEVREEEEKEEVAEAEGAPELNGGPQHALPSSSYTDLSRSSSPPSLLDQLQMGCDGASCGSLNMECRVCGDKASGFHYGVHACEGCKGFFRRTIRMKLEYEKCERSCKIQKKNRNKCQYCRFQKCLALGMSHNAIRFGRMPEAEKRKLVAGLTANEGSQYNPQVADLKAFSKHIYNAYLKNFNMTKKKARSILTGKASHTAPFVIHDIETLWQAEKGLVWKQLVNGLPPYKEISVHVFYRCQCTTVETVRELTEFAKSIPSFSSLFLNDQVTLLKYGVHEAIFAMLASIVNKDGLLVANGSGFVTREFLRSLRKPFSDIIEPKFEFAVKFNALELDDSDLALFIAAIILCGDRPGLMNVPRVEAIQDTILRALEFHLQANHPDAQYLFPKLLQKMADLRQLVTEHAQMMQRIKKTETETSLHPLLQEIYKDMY
Sequence of Vitamin D3 receptor (Homo sapiens) (P11473 whole entry, looked up): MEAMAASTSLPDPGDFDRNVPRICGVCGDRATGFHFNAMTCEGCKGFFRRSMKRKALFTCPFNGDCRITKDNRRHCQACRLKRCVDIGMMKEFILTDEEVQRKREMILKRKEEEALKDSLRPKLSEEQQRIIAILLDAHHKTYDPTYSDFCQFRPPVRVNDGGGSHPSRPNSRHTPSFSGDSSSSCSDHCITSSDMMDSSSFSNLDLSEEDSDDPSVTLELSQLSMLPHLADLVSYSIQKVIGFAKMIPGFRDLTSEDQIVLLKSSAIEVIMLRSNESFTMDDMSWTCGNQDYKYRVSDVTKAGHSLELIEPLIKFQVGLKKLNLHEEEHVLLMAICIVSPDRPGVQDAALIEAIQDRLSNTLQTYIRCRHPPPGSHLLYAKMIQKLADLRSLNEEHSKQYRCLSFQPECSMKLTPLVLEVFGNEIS
Sequence of Nuclear receptor ROR-gamma (Homo sapiens) (P51449 whole entry, looked up): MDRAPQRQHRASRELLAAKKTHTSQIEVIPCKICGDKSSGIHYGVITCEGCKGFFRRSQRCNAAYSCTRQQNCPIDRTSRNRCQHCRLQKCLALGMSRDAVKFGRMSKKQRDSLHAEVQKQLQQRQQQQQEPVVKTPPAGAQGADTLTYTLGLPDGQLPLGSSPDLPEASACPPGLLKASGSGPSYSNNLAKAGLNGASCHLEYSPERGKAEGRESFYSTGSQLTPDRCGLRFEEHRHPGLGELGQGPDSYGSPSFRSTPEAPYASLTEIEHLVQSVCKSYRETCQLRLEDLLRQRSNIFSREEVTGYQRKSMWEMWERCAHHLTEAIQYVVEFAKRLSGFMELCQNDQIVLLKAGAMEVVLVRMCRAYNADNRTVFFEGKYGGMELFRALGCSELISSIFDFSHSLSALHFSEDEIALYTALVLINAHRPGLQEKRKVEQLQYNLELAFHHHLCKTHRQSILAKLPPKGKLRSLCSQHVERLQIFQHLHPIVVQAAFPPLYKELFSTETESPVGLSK

For the compound `CC(=O)[O-].CC(=O)[O-].O.O.[Cd+2]`, the caspase-3 activation in experiment [1] is 0.407% (inactive). Besides, the Potency result in [2], in experiment [3] and in experiment [5] was “inactive” each time. For the same compound, the figures for the Potency in experiment [4] and in experiment [6] were 39.8 µM (active) and 0.841 µM (active), respectively.

In the case of `O=[N+]([O-])C(Br)Br`, the Potency entry in [7], in experiment [2], in experiment [3] and in [5] was “inactive” throughout. Also, the Potency in experiment [8] was 25.1 µM (active); in experiment [9], 12.6 µM (active); in [10] it was 10 µM (active); in experiment [11], 20 µM (active); in experiment [4] it was 7.94 µM (active); in [12], 15.8 µM (active). Moreover, the Potency in [13] was 12.6 µM (active); in experiment [14] it was 7.94 µM (active); in experiment [18], 18.8 µM (active). The compound was classed as inactive in [15] and in experiment [16]. The activation in experiment [17] was 12.3% (inactive). For the same compound, the max response in [19] is -25.4% (inactive).

Regarding `O=C(O)C1C(C(=O)O)C2(Cl)C(Cl)=C(Cl)C1(Cl)C2(Cl)Cl` (centres undefined), in [1], the caspase-3 activation was -0.161% (inactive). Further, the Potency result in [7], in experiment [2], in experiment [3], in [8], in experiment [9] and in experiment [10] was “inactive” throughout. Besides, the Potency result in [11], in experiment [4], in [12], in experiment [13], in experiment [14] and in experiment [20] was “inactive” throughout. Besides, the Potency result in [5], in experiment [18] and in experiment [6] was “inactive” each time. In addition, in experiment [15], the compound was called inactive. For the same compound, the activation in experiment [17] is -3.18% (inactive). For the same compound, the max response in experiment [19] was 0.0125% (inactive).

As for `O=C1C2(Cl)C3(Cl)C4(Cl)C(Cl)(Cl)C5(Cl)C3(Cl)C1(Cl)C5(Cl)C24Cl` (centres undefined), the Potency in experiment [7] is 10 µM (active) and 15.8 µM (active); in [2] it was 39.8 µM (active) and 50.1 µM (active); in [3], 20 µM (active) and 15.8 µM (active); in experiment [8], 39.8 µM (active); in experiment [11], 39.8 µM (active) and inactive; in experiment [5], 3.35 µM (active) and 10.6 µM (active). Also, in [18], the Potency was 9.44 µM (active) and 10.6 µM (active). The Potency entry in [14] and in experiment [6] was “inactive” each time. Moreover, the result in experiment [15] and in [16] was inactive. Also, the max response in experiment [19] was -22.6% (inactive) and -16.2% (inactive).

On to `C[C@@H]1CC[C@@]2(OC1)O[C@H]1[C@@H](O)[C@H]3[C@@H]4CC[C@H]5C[C@@H](O[C@@H]6O[C@H](CO)[C@H](O[C@@H]7O[C@H](CO)[C@@H](O)[C@H](O[C@@H]8OC[C@@H](O)[C@H](O)[C@H]8O)[C@H]7O[C@@H]7O[C@H](CO)[C@@H](O)[C@H](O[C@@H]8O[C@H](CO)[C@@H](O)[C@H](O)[C@H]8O)[C@H]7O)[C@H](O)[C@H]6O)[C@H](O)C[C@]5(C)[C@H]4CC[C@]3(C)[C@H]1[C@@H]2C`, for which the caspase-3 activation in experiment [1] was -3.54% (inactive). Also, the Potency entry in experiment [7] and in experiment [6] was “inactive” in each case. Also, the Potency in experiment [2] was 12.6 µM (active); in experiment [8] it was 12.6 µM (active); in experiment [9] it was 20 µM (active); in [10], 25.1 µM (active); in [11], 20 µM (active); in experiment [4], 20 µM (active). The Potency in experiment [12] was 25.1 µM (active); in experiment [13], 15.8 µM (active); in [14] it was 12.6 µM (active); in [20] it was 8.91 µM [inconclusive] (active); in experiment [5], 26.6 µM (active); in experiment [19], 25.1 µM (active).

For `COP(=O)(OC)O/C(=C\Cl)c1cc(Cl)c(Cl)cc1Cl`, the caspase-3 activation in [1] is 2.54% (inactive). Further, the Potency entry in experiment [7], in experiment [2], in [3], in experiment [10], in experiment [11] and in [20] was “inactive” each time. Besides, in experiment [15], the compound was called inactive. In addition, the activation in experiment [17] is -0.853% (inactive). Also, in experiment [19], the max response was -7.38% (inactive).

These data come from PubChem BioAssay (NCATS).
